Compounds with a hit are over-represented: about 3.4% of the library has one in this group of screens.
MITF primary = MITF inhibitors, primary screen, biochemical, AlphaScreen, human | AID 1259374, 2018 | actives 0.91% (n = 650,000) | inhibition, % at 2.6 µM | AlphaScreen MITF homodimerization, bead proximity signal; in the data active = inhibition above about 50%
Target sequence (O75030 whole entry, looked up): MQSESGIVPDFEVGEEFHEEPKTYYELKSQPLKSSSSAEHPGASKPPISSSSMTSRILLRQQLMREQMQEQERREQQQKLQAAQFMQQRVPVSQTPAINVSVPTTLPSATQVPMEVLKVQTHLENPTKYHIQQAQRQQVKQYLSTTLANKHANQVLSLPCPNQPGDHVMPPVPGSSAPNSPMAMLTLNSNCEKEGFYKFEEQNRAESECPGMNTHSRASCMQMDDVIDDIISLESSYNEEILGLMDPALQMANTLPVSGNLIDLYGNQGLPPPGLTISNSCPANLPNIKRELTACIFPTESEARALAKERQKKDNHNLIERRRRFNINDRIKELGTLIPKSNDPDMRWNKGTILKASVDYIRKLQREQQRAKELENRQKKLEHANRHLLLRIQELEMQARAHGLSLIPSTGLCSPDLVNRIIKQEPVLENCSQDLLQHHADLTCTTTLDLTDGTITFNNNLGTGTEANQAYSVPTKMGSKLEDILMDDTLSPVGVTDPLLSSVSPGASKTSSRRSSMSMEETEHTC
FBW7 activator = FBW7 E3 ligase activators, primary screen, biochemical, AlphaScreen, human; F-box/WD repeat-containing protein 7 (Homo sapiens), Q969H0; AlphaScreen FBW7–phospho-cyclin E peptide binding, activator screen; normalized activity (activation), % at 26.1 µM; actives 0.13% (n = 650,000); AID 1259310, 2017; in the data active = normalized activity above about 1.9%;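 note: purified mutant Fbw7 with reduced substrate affinity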
TEAD-YAP block = TEAD-YAP interaction inhibition, primary screen, TEAD-YAP interaction inhibitor project, luminescence, HEK-TIYL cells. inhibition, % at 9.12 µM. actives 1.4% (n = 640,000). TEAD-Gal4/YAP UAS-luciferase luminescence; in the data active = inhibition above about 32%
GPR151 ag = activators of human GPR151, primary screen, cell-based, PathHunter beta-arrestin, luminescence. PathHunter beta-arrestin GPR151 cells. actives 1% (n = 650,000). activation, % at 11.2 µM; in the data active = activation above about 4.9%
GPR151 conf act = GPR151 activators, triplicate retest, confirmation, cell-based, PathHunter beta-arrestin, luminescence | shares compounds with GPR151 ag | GPR151 PathHunter beta-arrestin cells, 90 min; % of EA-reagent control over plate median | activation, % at 11.2 µM | 6,700 tested, under 10 active;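 active = mean percent activation across replicates above the confirmation screen cutoff of 4.91%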
GPR119 ag = GPR119 activators in beta-arrestin cells, counter-screen for GPR151 activator project, cell-based, PathHunter beta-arrestin, luminescence, triplicate; 90 min; 0 = compound-well median, 100 = enzyme-acceptor control; shares compounds with GPR151 ag; activation, % at 11.2 µM; actives 0.3% (n = 6,700);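 active = mean percent activation in the counterscreen above 29.09%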;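 note: counterscreen on off-target GPR119 to flag nonselective hits from the GPR151 activator screen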
Hits are given with their value; i = inactive; nt = not tested or not shown.

SMILES	MITF primary	FBW7 activator	TEAD-YAP block	GPR151 ag	GPR151 conf act	GPR119 ag
Cc1ccnc(NC(=O)C2(c3cccs3)CCOCC2)c1	i	i	i	5.3	i	i
Cc1cc(C(=O)O/N=C(\N)c2ccc(Br)cc2)ccc1[N+](=O)[O-]	i	i	i	6.4	i	i
Cc1cccc(N(CC(=O)N2CCN(c3ccccc3)CC2)S(=O)(=O)c2ccccc2)c1	i	i	i	5.8	i	i
O=C1CCC(CCNCc2cccnc2)N1CC1(c2ccccc2)CCOCC1 (centres undefined)	i	i	i	i	nt	nt
OCCN1CCN(C2CCN(Cc3cccc4ccccc34)CC2)CC1	i	i	i	7.6	i	i
N#Cc1ccc(OCCOCCn2cncn2)cc1	i	i	i	i	nt	nt
CC(C)(C)OC(=O)N1CCC(Nc2nccc(-c3ccc(S(C)(=O)=O)cc3)n2)CC1	i	i	i	i	nt	nt
Cc1cc2c(c(=O)o1)C(c1cc3c(cc1Br)OCO3)C(C#N)=C(N)O2 (centres undefined)	i	i	i	i	nt	nt
Cc1ccc(S(=O)(=O)N2N=C3CCCCC3C2(O)C(F)(F)F)cc1 (centres undefined)	i	i	i	i	nt	nt
COC(=O)c1ccccc1NC(=O)Nc1ccc(Br)cc1Cl	i	i	i	5.9	i	i
C=CCn1c(SCC(=O)Nc2sc3c(c2C(=O)OCC)CCCCC3)nc2sc(-c3ccccc3)cc2c1=O	i	i	i	6.3	i	i
Cc1cccc2cc3c(nc12)OC(C)C(=O)N(Cc1cccnc1)C3 (centres undefined)	i	i	i	i	nt	nt
c1ccc(-c2cc(N3CCCCC3)nc(-c3ccncc3)n2)nc1	i	i	i	9.4	i	i
CC(C)(C)c1ccc(/C=C2\SC(N3CCOCC3)=NC2=O)cc1	i	i	i	i	nt	nt
Cc1ccc(NC(=O)C2CCN(S(C)(=O)=O)CC2)cc1	i	i	i	10.0	i	i
CCOC(=O)N1CCc2c(sc(NC(=O)c3ccc(Br)s3)c2C#N)C1	i	i	i	9.1	i	i
CCc1cc(OCCCN2CCNCC2)ccc1Cl	i	i	i	i	nt	nt
C/C(=N/NC(=O)c1ccncc1)c1ccco1	i	i	i	i	nt	nt
O=c1[nH]c(O)c(C=Nc2ccc(F)c(F)c2)c(=O)[nH]1	i	i	i	13	i	i
O=C(/C=C/c1ccc(-c2ccc(Br)cc2)o1)N1CCOCC1	i	i	i	5.4	i	i
COc1ccc(CNCc2ccccc2)cc1OC	i	i	i	i	nt	nt
NC(Cc1cc(I)c(Oc2ccc(O)c(I)c2)c(I)c1)C(=O)O (centres undefined)	i	i	i	6.4	i	i
O=c1cnn(-c2ccccc2)c(-c2ccccc2)c1	i	i	i	6.7	i	i
Cc1sc(NC(=O)c2ccco2)c(CN2CCN(CCO)CC2)c1C	i	i	i	25	i	i
COc1ccccc1NC(=O)Cn1c(=O)n(CC2CCCO2)c(=O)c2ccccc21 (centres undefined)	i	i	i	i	nt	nt
SMILES	MITF primary	FBW7 activator	TEAD-YAP block	GPR151 ag	GPR151 conf act	GPR119 ag
CCCOc1ccc2c3c(c(=O)oc2c1)CCC3	i	i	i	7.9	i	i
COc1cc(C(=O)Nc2sc3c(c2C#N)CCC(C)C3)cc(OC)c1OC (centres undefined)	i	i	i	i	nt	nt
COc1ccccc1/C=N/NC(=O)c1ccccc1Cl	i	i	i	i	nt	nt
COc1ccc(Nc2n[nH]c3nc(C)cc(=O)n23)cc1	i	i	i	i	nt	nt
CCOc1ccccc1N1CCN(Cc2cccc(OC)c2O)CC1	i	i	i	i	nt	nt
COc1ccc(/C=N/NC(=O)CNc2ccc3ccccc3c2)cc1OC	i	i	i	5.9	i	i
CN(C)c1ccc(C(=O)Nc2ccc(F)c(Cl)c2)cc1	i	i	i	i	nt	nt
CC1CCC(NC(=O)CC(C)S(=O)(=O)c2ccc3c(c2)OCC(=O)N3)CC1 (centres undefined)	i	i	i	i	nt	nt
Cc1cc(Br)cc(Cl)c1OCCCNCCN(C)C	i	i	i	i	nt	nt
N#C/C(=C\c1c(Oc2ccc(Br)cc2)nc2ccccn2c1=O)C(N)=O	i	i	i	i	nt	nt
O=C(N/N=C/c1ccccc1Cl)c1cncc(Br)c1	i	i	i	i	nt	nt
Oc1cccc(/C=N/Nc2ncnc3nc[nH]c23)c1	i	i	i	i	nt	nt
CC(C)C(C)NC(=O)CSc1nnc(COc2ccccc2Cl)o1 (centres undefined)	i	i	i	7.7	i	i
CC[C@@H]1NC(=O)[C@H]2CN(C(=O)Oc3ccc(Cl)cc3)CCN2C1=O	i	i	i	i	nt	nt
COc1ccc(S(=O)(=O)NC(CC(=O)N2CCc3ccccc32)C(C)C)cc1 (centres undefined)	i	i	i	i	nt	nt
CCC(=O)N1c2ccccc2-c2nnc(SC)nc2OC1c1ccc(N(CC)CC)cc1 (centres undefined)	i	i	i	i	nt	nt
CCN1CCN(C(c2ccccc2)c2sc3nc(-c4ccco4)nn3c2O)CC1 (centres undefined)	i	i	i	5.3	i	i
Cn1cccc1-c1nc2ccc(N)cc2[nH]1	i	i	i	6.3	i	i
COc1ccccc1-n1ncc2c(C)nnc(SCC(=O)NCc3ccc4c(c3)OCO4)c21	i	i	i	i	nt	nt
CCN(CC)c1ccc(/C=N/NC(=O)c2ccccc2Cl)c(O)c1	i	i	i	7.3	i	i
COc1ccc(C2CC(c3ccccc3)=NN2C(C)=O)c(OC)c1 (centres undefined)	i	i	i	i	nt	nt
COc1ccccc1C(=O)Nc1ccc2oc(-c3ccc(C(C)(C)C)cc3)nc2c1	i	i	i	6.2	i	i
CCc1ccc(OCC(=O)NCc2cccs2)cc1	i	i	i	i	nt	nt
Cc1ccc(S(=O)(=O)N(C)Cc2nc(-c3cccc(Br)c3)no2)cc1	i	i	i	i	nt	nt
CCOC(=O)c1ccc(NC(=O)CSc2ccc(Br)cc2)cc1	i	i	i	7.9	i	i
CCOc1cc(C=C2C(=O)NC(=O)NC2=O)ccc1OS(=O)(=O)c1ccc(OC)cc1	i	i	i	6.0	i	i
O=C(Nc1nnc(-c2ccc3c(c2)OCCO3)o1)c1ccccc1Oc1ccccc1	i	i	i	i	nt	nt
CC(C)n1cnc2c(NCc3ccccc3)nc(Nc3ccc(-n4ccnc4)cc3)nc21	i	i	i	i	nt	nt
O=C(COc1ccccc1)Nc1nnc(-c2ccccc2)o1	i	i	i	6.0	i	i
